# Screens as filed in PubChem.
# Compounds with a hit are over-represented: about 6.5% of the library has one in this group of screens.
# A340 absorber: compound light absorbance at 340 nm, profiling panel, artefact control, biochemical, MLSMR library, data from PS, PMK, MK assays. compound absorbance at 340 nm, fold over control. fold change at 10 µM. 65,000 tested, under 10 active. AID 708, 2007;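 active = at 10 µM dose, initial 340 nm absorbance at least 2 fold that of control wells; inactive = change under 2 fold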;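 note: initial absorbance extrapolated from kinetic A340 decline of NADH oxidation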
# MK inhibit: S. pneumoniae MK inhibitors, primary screen, biochemical, PK/LDH-coupled NADH absorbance; AID 555, 2006; 0.48% of 65,000 active; inhibition, % at 10 µM; purified MK, PK/LDH-coupled NADH absorbance 340 nm; mevalonate kinase [Streptococcus pneumoniae D39];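 active = ranked among the strongest by inhibition in the single 10 µM screen, a fixed top-ranked set picked for dose follow-up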
# Fluor 339 460: intrinsic fluorescence of library compounds, ex339/em460 – biochemical, MLSMR library, data from DPM-DC assay, artefact control, profiling panel. compound autofluorescence, ex339/em460 nm, NADH buffer; stronger effect = higher value; 1 = no-compound wells, NADH background. fluorescence fold increase at 10 µM. 5.5% of 65,000 active. AID 709, 2007;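 active = at 10 µM, mean starting fluorescence two-fold or more over control wells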;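 note: signal is the first read of a kinetic run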
# Spn PMK inh: S. pneumoniae PMK inhibitors, primary screen, biochemical, mevalonate pathway, pilot trial included | phosphomevalonate kinase (Streptococcus pneumoniae D39) | purified PMK, PK/LDH-coupled NADH absorbance 340 nm | inhibition, % at 10 µM | 0.49% of 65,000 active;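 active = top-ranked compounds by inhibition in the single 10 µM screen, taking a fixed number of the strongest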;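 note: 0% = full reaction with DMSO carrier and 100% = background rate without enzyme reaction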
# Spn DPM-DC inh: S. pneumoniae DPM-DC inhibitors, primary screen, biochemical, PK/LDH-coupled NADH fluorescence; calls only at 10 µM; purified DPM-DC; diphosphomevalonate decarboxylase (Streptococcus pneumoniae D39); AID 556, 2006; 0.49% of 65,000 active;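 active = the 320 compounds with the highest percent inhibition in the single-dose primary screen, excluding strongly autofluorescent ones, cut at about 32% in these data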;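 note: kinetic rate of NADH fluorescence loss reporting ADP formed by the decarboxylase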
# NADH coupling: inhibitors of PK/LDH coupling enzymes, profiling panel, artefact control, biochemical, MLSMR library; coupled PK/LDH NADH assays, four targets; IC50, µM (series often up to 10 µM), without a hit: at the highest dose inhibition; 0.02% of 65,000 active;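 active = single-dose screening hits from any of four coupled enzyme assays that gave an IC50 when retested across doses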;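 note: the DPM-DC format reads NADH fluorescence rather than 340 nm absorbance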
# Starred values were filed as active, the others as inactive; i = inactive; x = not tested or not shown; + = active, no number; [ ] = dose if it differs, or a comment.
SMILES,A340 absorber,MK inhibit,Fluor 339 460,Spn PMK inh,Spn DPM-DC inh,NADH coupling
CC1CCCN(CCCNC(=O)c2coc3nc4ccccc4nc23)C1 (stereo not drawn),1.12,10.0,4.88*,15.0,x,13.0%
CCN(CC)c1ccc(NC(=O)C2CCCN(S(=O)(=O)c3cnc[nH]3)C2)c(C)c1 (stereo not drawn),1.03,1.0,1.05,2.0,i,1.0%
Cc1csc2ncc(C(=O)NCc3ccccn3)c(=O)n12,1.18,6.0,2.15*,10.0,x,8.0%
CS(=O)(=O)c1nc(-c2cccs2)cc(C(F)(F)F)n1,1.16,5.0,2.23*,0.0,x,3.0%
O=C1NC2(CCCCC2)Oc2ccccc21,1.03,7.0,1.12,6.0,i,4.0%
CC(C)OC(=O)c1c(NC(=O)c2cccs2)sc2c1CCCC2,1.11,0.0,2.2*,0.0,x,0.0%
CCOc1ccc(-n2c(-c3ccco3)n[nH]c2=S)cc1,0.99,60.0*,1.19,11.0,i,25.0%
COc1ccc(-c2ccc(-c3noc(-c4ccc(OC)c(OC)c4)n3)c(OC)n2)cc1,1.11,14.0,3.87*,15.0,x,15.0%
Cc1cc(O)c(C(C)C)cc1NS(=O)(=O)c1ccccc1,1.03,3.0,1.05,0.0,i,1.0%
CC(=O)NC(CCS(C)(=O)=O)C(=O)Nc1ccc(Oc2ccccc2)cc1 (stereo not drawn),1,0.0,1.05,13.0,i,4.0%
O=C(CSc1nc2ccccc2n1-c1ccccc1)NCC1CCCO1 (stereo not drawn),1.05,7.0,1.13,3.0,i,7.0%
Cc1cccc(OCC(=O)Nc2ccc(N3CCCC3)cc2)c1C,0.99,5.0,1.01,10.0,i,4.0%
CCOC(=O)c1cc2c(=O)n3cccc(C)c3nc2n(CCCOC)c1=NC(=O)c1cccnc1,1.13,15.0,2.27*,29.0*,x,13.9µM*[fluoresces]
COC(=O)CCn1nnc(-c2ccc(C(C)C)cc2)n1,1,1.0,2.95*,8.0,i,7.0%
CCn1cc(C(=O)O)c(=O)c2cc(F)c(N3CCNCC3)cc21,1.03,10.0,2.48*,10.0,x,4.0%
CCCn1c(N2CCN(CC(=O)c3c[nH]c4ccccc34)CC2)nc2c1c(=O)[nH]c(=O)n2C,1.05,4.0,1.2,5.0,i,6.0%
CCCCc1c(C)c2ccc(OC)c(/C(C)=N\O)c2oc1=O,1.11,x,2.48*,9.0,i,12.0%
CC(C)CCNC(=O)CN(Cc1ccc2c(c1)OCO2)C(=O)Cn1nnc(-c2cccs2)n1,0.98,4.0,1.13,13.0,i,6.0%
CCOc1ccc2[nH]c(=O)c(CN(Cc3ccco3)C(=O)c3cccc(F)c3)cc2c1,1.01,12.0,2.85*,20.0,i,15.0%
CCC(=O)N(Cc1cc2cc(OC)ccc2[nH]c1=O)c1cc(C)ccc1C,1.02,7.0,2.37*,20.0,+,20.0%
CS(=O)(=O)N(CC(=O)N1CCC(C(N)=O)CC1)c1ccc(Oc2ccccc2)cc1,1.03,22.0,1.12,0.0,i,7.0%
CC(C)Cn1c2nc3ccccc3nc2c2c(=O)n(CCN3CCOCC3)cnc21,1.1,10.0,3.52*,9.0,x,10.0%
COc1ccc(NC(=O)Cn2nnc(-c3ccccc3NC(=O)c3ccco3)n2)cc1,1.01,0.0,2.14*,9.0,i,7.0%
CC1CCN(C(=O)CSc2nc3ccccc3[nH]2)CC1,1.07,1.0,1.02,32.0*,i,3.0%
COc1ccc(-c2nnc(-c3cccs3)o2)cc1OC,1.04,10.0,2.47*,0.0,x,3.0%
SMILES,A340 absorber,MK inhibit,Fluor 339 460,Spn PMK inh,Spn DPM-DC inh,NADH coupling
COc1ccc(S(=O)(=O)Nc2c(C)ccc3nsnc23)cc1OC,1.02,0.0,1.14,8.0,i,3.0%
CNC(=O)c1ccc(-c2sc3nc(N4CCOCC4)c4c(c3c2N)CCCC4)o1,1.15,12.0,2.2*,9.0,x,11.0%
NC(=O)c1c(C(F)(F)F)cc(-c2ccccc2)nc1NCCO,1.09,7.0,3.74*,9.0,x,8.0%
CCn1c(C(=O)NCc2cccnc2)cc2sc(Cl)cc21,1.01,5.0,1.12,8.0,i,4.0%
COc1ccc(C(=O)NCCCn2ccnc2)cc1,1.02,9.0,1.1,0.0,i,3.0%
CCCN1C2CCCC1CC(NC(=O)c1cc(OC)c(OC)c(OC)c1)C2 (stereo not drawn),1.01,7.0,1,11.0,i,6.0%
Cc1ccc(-c2cc(C(=O)NCCCn3ccnc3)c3cc(Br)ccc3n2)o1,1.08,35.0,2.86*,2.0,i,22.0%
CCCCc1cc(=O)oc2cc(C)c(CN3CCCC3)c(O)c12,1.08,4.0,1.23,6.0,i,5.0%
CC1=CC(C)(C)Nc2cc(C)c(C)cc21,1.01,10.0,2.7*,8.0,i,7.0%
O=C(O)C1CC=CCC1C(=O)Nc1ccccc1Cl (stereo not drawn),1.02,3.0,1.02,11.0,i,5.0%
CCOc1ccc(S(=O)(=O)NCCCN2CCOCC2)c2ccccc12,1.02,3.0,1.18,40.0*,i,14.0%
O=c1oc2c3c4c(cc2c2c1CCC2)OCCN4CCC3,1.05,4.0,2.19*,10.0,x,7.0%
Cc1ccc(Nc2nc(OC(C(F)(F)F)C(F)(F)F)nc(N3CCOCC3)n2)cc1,1.01,9.0,1.08,3.0,i,5.0%
c1ccc(C(c2nnnn2C2CCCC2)N2CCCCCC2)nc1 (stereo not drawn),1.02,8.0,1.17,11.0,i,6.0%
CC(C)Oc1ccc2c(=O)c(-c3ccccc3)coc2c1,0.97,7.0,1.01,4.0,i,2.0%
O=C(O)C(Oc1ccc2c3c(c(=O)oc2c1)CCC3)c1ccccc1 (stereo not drawn),1.18,9.0,3.68*,1.0,x,5.0%
CSc1cccc(NS(=O)(=O)c2ccc3c(c2)oc(=O)n3C)c1,1.02,11.0,1,16.0,i,9.0%
COc1cccc2cc3c(=O)n(-c4ccccc4)nc-3oc12,0.97,7.0,0.29,4.0,+,19.0%
CCOC(=O)c1[nH]c2ccc(C)cc2c1NC(=O)CN1CCCCC1,1.01,10.0,1.75,2.0,i,6.0%
O=C(CSc1nnc(-c2ccccn2)n1Cc1ccccc1)Nc1ccc2c(c1)OCO2,1.03,5.0,1.02,14.0,i,6.0%
CCOc1cc(CN2CCN(C(=O)c3ccco3)CC2)ccc1OC,1.05,51.0*,1.01,0.0,i,7.0%
Cc1ccc2cc(C#N)c(N3CCCN(C(=O)C4CCCO4)CC3)nc2c1 (stereo not drawn),1.01,0.0,2.31*,15.0,i,9.0%
Cc1cc(NC(=O)c2cc(-c3cccnc3)nc3c(C)c(C)ccc23)no1,1.06,3.0,2.89*,5.0,i,3.0%
